Source: PubChem BioAssay AID567 (The Scripps Research Institute Molecular Screening Center, 2006)
Screen size: about 65,000 compounds; about 370 (0.57%) were called active. Shown is part of a subset that was picked to be rich in actives. A number with no mark means an inactive call.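 How the source made its calls: active means activation above the screen-wide mean activation plus 3 SD (cut at about 19% in these data); inactive means the rest.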

Target: 5-hydroxytryptamine receptor 1A (Homo sapiens) (UniProt P08908)
Sequence (P08908 whole entry, looked up): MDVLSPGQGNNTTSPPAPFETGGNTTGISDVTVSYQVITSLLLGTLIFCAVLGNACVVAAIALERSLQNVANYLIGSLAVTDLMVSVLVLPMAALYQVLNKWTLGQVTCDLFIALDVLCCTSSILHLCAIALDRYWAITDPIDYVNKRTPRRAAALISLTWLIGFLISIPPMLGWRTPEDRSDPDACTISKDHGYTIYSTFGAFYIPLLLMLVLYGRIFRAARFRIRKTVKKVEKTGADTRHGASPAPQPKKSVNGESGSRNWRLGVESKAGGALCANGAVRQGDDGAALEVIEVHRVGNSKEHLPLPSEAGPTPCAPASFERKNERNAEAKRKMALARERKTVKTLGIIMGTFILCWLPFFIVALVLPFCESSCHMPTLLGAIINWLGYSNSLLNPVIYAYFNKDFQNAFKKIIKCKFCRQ
Test: human 5-HT1a receptor agonists, primary screen, cell-based, CHO, Ga15 NFAT-bla reporter (AID 567);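 further: 0% = DMSO wells and 100% = 5-CT at EC100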
Conditions: CHO 5-HT1a Ga15 NFAT-bla reporter, FRET ratio; at 10 µM; stronger effect = higher value; 0% basal, 100% maximal reference agonist

SMILES | activation
CCCC(=O)Nc1ccc(C(=O)NCCCn2ccnc2)cc1 | -3.99%
O=C(O)c1ccc(F)c(S(=O)(=O)Nc2ccccc2)c1 | 1%
Fc1ccc(Cn2nnnc2C(c2cccs2)N2CCCCCC2)cc1 (configuration not stated) | -2.4%
COc1ccc2c(c1OC)C(=O)OC2c1c(O)nc(SC)n(-c2ccccc2)c1=O (configuration not stated) | 1.4%
COc1cc2ccccc2cc1C(=O)Nc1ccc(S(=O)(=O)Nc2cc(C)on2)cc1 | 0.01%
Cc1cc(=O)cc(C)[nH]1 | -2.27%
CN(C)c1ccc(NC(=O)c2ccncc2)c2ccccc12 | -2.38%
CC(C)(C)OC(=O)c1c(N)n(CCCN2CCCC2=O)c2nc3ccccc3nc12 | 4.61%
Cc1cc(N2C(=O)c3ccc(C(=O)NCc4ccccc4)cc3C2=O)no1 | -3.09%
CCOC(=O)C1C(=O)C=C(c2ccc(OC)cc2)CC1c1ccco1 (configuration not stated) | -1.83%
CC1(C)NC(=O)N(CCOc2cccc(Oc3ccccc3)c2)C1=O | -2.31%
N#Cc1ccc(CSc2nnc(-c3ccccn3)n2-c2ccc(Cl)cc2)cc1 | 0.34%
O=c1ccc2cc(S(=O)(=O)N3CCN(c4ccccc4)CC3)ccc2o1 | -2.8%
Cc1ccc(NC(=O)Cn2nc(C)c3ccccc3c2=O)c(C)c1 | -0.44%
O=C(NC1CCCCC1)n1c(=O)oc2cc(S(=O)(=O)N3CCCCC3)ccc21 | 1.83%
Cn1c(C(=O)NCCN2CCc3ccccc3C2)cc2c(=O)[nH]c3ccccc3c21 | -1.75%
Cc1cc(NC(=O)c2cnn3cccnc23)n(-c2ccccc2)n1 | 1.07%
CCC(=O)c1ccc(OCC(O)CN2CC(C)OC(C)C2)cc1 (configuration not stated) | -2.72%
CCOc1cc(C2C(C(=O)OC)=CN(C3CCCC3)C=C2C(=O)OC)cc(Br)c1O | 14.4%
CC1CCCC(C)N1CCCNC(=O)c1cc2c(=O)n(C)c3ccccc3c2n1C (configuration not stated) | -1.82%
CC1Cn2c(nnc2-c2cccs2)S1 (configuration not stated) | 0.5%

SMILES | activation
Cc1[nH]c2ccc(S(N)(=O)=O)cc2c1C | -0.45%
COc1ccc(-c2nn(-c3ccccc3)cc2C(=O)Nc2nc(CC(C)=O)ns2)cc1 | 59.1% (active)
CC(=O)NS(=O)(=O)c1ccccc1 | -2.33%
Cc1nc(N2CCCC2C(=O)O)c2oc3ccccc3c2n1 (configuration not stated) | 0.22%
COc1ccc(C)cc1NC(=O)c1[nH]c(C)c(C(C)=O)c1C | 43.5% (active)
Cc1cc(NC(=O)Cn2nc(C(F)(F)F)c3c2CCCC3)no1 | -1.46%
CCc1c(C)nc2cc(-c3cccs3)[nH]n2c1=O | -3.62%
COCCCn1c2nc3ccccc3nc2c2c(=O)n(Cc3ccc(Cl)cc3)c(C)nc21 | 1.36%
O=C(COC(=O)CCc1c[nH]c(=O)[nH]1)Nc1ccccc1Cl | -0.97%
CC(C)(C)n1nc2c(c1NC(=O)c1ccc(S(=O)(=O)N3CCCC3)cc1)CS(=O)C2 (configuration not stated) | -0.05%
COc1cccc(C2/C(=C(/O)c3ccncc3)C(=O)C(=O)N2CCCN(C)C)c1 (configuration not stated) | -2.65%
Cc1ccc(-n2nc3cc(Cl)c(NC(=O)c4ccco4)cc3n2)cc1 | 0.44%
CC1CCCCN1CC(=O)NCc1ccc2c(c1)OCO2 (configuration not stated) | 0.18%
Cc1noc(NS(=O)(=O)c2ccc(N3CC(O)=C(c4ccccc4)C3=N)cc2)c1C | 147% (active)
CC(=O)Cc1nsc(NC(=O)c2csc3c2CCCC3)n1 | 0.34%
Cn1c(Cc2csc(N)n2)nnc1SC/C=C/c1ccccc1 | 0.48%
COc1ccccc1CNC(=O)CCCn1c(=O)c2ccccc2n(CC(=O)NC2CCCC2)c1=O | -2.51%
COc1ccc(NC(C)=O)cc1NC(=O)CN1CCN(c2ccccn2)CC1 | -1.16%
COc1ccc(CC(NC(C)=O)C(=O)NC2CCN(C(=O)Nc3ccc(C#N)cc3)CC2)cc1OC (configuration not stated) | 0.53%
C=CCNc1nnc(SCC(=O)N2CCCCC2)c2ccccc12 | 0.32%
Cn1c(C(=O)NCCCN2CCN(c3cccc(Cl)c3)CC2)cc2c(=O)n(C)c3ccccc3c21 | 36.5% (active)

SMILES | activation
CCOc1ccc2nc(SC(CC)C(=O)Nc3cc(C)on3)sc2c1 (configuration not stated) | 0.42%
CCOC(=O)CN(C(=O)CN1CCOCC1)c1ccc(Br)cc1 | -0.22%
CCCOC(=O)CC1C(=O)NCCN1Cc1ccc(F)cc1 (configuration not stated) | 1.2%
Cc1ccc(C(c2sc3nc(C)nn3c2O)N2CCN(c3ccccc3)CC2)cc1 (configuration not stated) | 1%
CCn1c(-c2cc(OC)ccc2OC)csc1=Nc1c(C)n(C)n(-c2ccccc2)c1=O | -3.67%
CC(=O)c1ccc(N2C(=NC(=O)C(C)C)SC3CS(=O)(=O)CC32)cc1 (configuration not stated) | -1.94%
CCC1CCCCN1C(=O)Nc1cccc(NC(=O)N2CCCCC2CC)c1 (configuration not stated) | -2.03%
O=C(C(c1ccccc1)c1ccccc1)N1CCN(CC(O)COc2ccccc2)CC1 (configuration not stated) | -2.69%
CCc1ccccc1N(CC(=O)N1CCN(c2ccccc2F)CC1)S(C)(=O)=O | -1.54%
CCOC(=O)Cc1csc(NC(=O)CSc2nc(C)cc(=O)[nH]2)n1 | -1.16%
O=C(O)C1CCCN(S(=O)(=O)c2cccc3cccnc23)C1 (configuration not stated) | -4.76%
CC1CCN(C(=O)Cn2cc(C(=O)c3ccco3)c3ccccc32)CC1 | -0.71%
COc1ccccc1N(CC(=O)N1CCCCC1)S(=O)(=O)c1ccccc1 | -2.64%
N#CNC1=NCN(CCc2ccccc2)CN1 | -0.74%
CCOc1ccc(Cn2nnc(C(=O)Nc3ccc(OC)cc3OC)c2N)cc1 | 3.25%
O=C(CS(=O)(=O)c1cn(Cc2cccc(F)c2)c2ccccc12)N1CCCCC1 | 0.6%
COc1ccc(O)c(C=Nc2cc(C)on2)c1 | -4.57%
Cc1ccc(Oc2ccc(N)cc2)cc1 | 61.2% (active)
Fc1cnc(N2CCOCC2)nc1NCc1ccccc1 | -1.58%
COc1ccc(-c2nnc(SCC(=O)NC3CCCCC3)o2)cc1OC | -1.36%
